Drawing on PubChem BioAssay AID1038 (National Center for Advancing Translational Sciences (NCATS), 2008), this text covers Potency and outcome for seven compounds.

Inconclusive results are not listed. The source made the active and inactive calls. Calls follow the shape of the full dose curve.

This experiment can be described thus: Normal 1 Cell Viability Secondary Assay for qHTS Assay for Epigenetic Modulators. The settings on record: Normal 1 bronchial epithelial viability, MTS, 4 d. The text has this: NIH Molecular Libraries Screening Centers Network [MLSCN] NIH Chemical Genomics Center [NCGC] MLSCN Grant: 1 X01 MH079860-01 Assay Provider: Elisabeth D. Martinez, University of Texas SW Medical Center NCGC Assay Overview: This secondary assay characterizes selected actives identified in the qHTS of the Locus Derepression (LDR) assay (PubChem AID 597). The LDR assay detects the derepression of a GFP reporter that is stably integrated in a region of the genome of murine c127i mammary cells that is presumably silenced. Compounds that cause derepression of the locus to express GFP are identified by enumerating GFP positive cells using a laser-scanning microplate cytometer. Selected LDR actives were assayed for killing of Normal 1, a patient-derived normal bronchial epithelial line matched to NSCLC 1, a nonsmall cell lung carcinoma line from the same patient. The Normal 1 line assays the cytoxicity of test compounds on normal lung cells. Normal 1 cell viability was measured using Cell Titer 96 AQueous One (Promega), an assay which detects the ability of metabolically active cells to reduce a tetrazolium salt substrate (MTS), into a soluble formazan product that can be measured by colorimetry.
NCGC Assay Protocol Summary Normal 1 cells were plated in 96-well flat bottom tissue culture dishes (Corning) and grown overnight at 37 C and 5% CO2, then treated with compounds, incubated 4 days, and assayed for viability using the Cell Titer 96 AQueous One kit (Promega) according to the manufacturer's protocol. Absorbance at 490 nm and 650 nm (reference) was measured by a Spectra Max (Molecular Devices). Data were normalized to the untreated control (100% viability). Each cell line was tested in one or two independent assays, each containing 4 or 8 replicates. For further details, see R.L. Johnson, W. Huang, A. Jadhav, C.P. Austin, J. Inglese, E.D. Martinez, A Quantitative High-Throughput Screen Identifies Potential Epigenetic Modulators of Gene Expression, Analytical Biochemistry (2007), doi: 10.1016/j.ab.2007.12.028
A general note: In qHTS, concentration-response curves come from the screen itself.
As to `CC(/C=C/C(=O)NO)=C\[C@@H](C)C(=O)c1ccc(N(C)C)cc1`, the Potency is 0.2 µM (active).
As for `O=C(CSc1cccc2cccnc12)NCc1ccccc1`, the compound was called inactive.
Same read-out and setting: to `CN1C(=S)SC(c2ccccc2)N(C)C1c1ccccc1` (configuration not stated) belongs “inactive”.
Turning to `O=Nc1ccc(O)c2ncccc12`, the Potency is 3 µM (active).
For the compound `CC(C)C(=O)NC(c1ccc(N(C)C)cc1)c1ccc2cccnc2c1O` (configuration not stated), the Potency is 6 µM (active).
Take `CC(C)C(=O)NC(c1ccco1)c1cc([N+](=O)[O-])c2cccnc2c1O` (configuration not stated): the Potency is 0.8 µM (active).
The same measure, in the same setting: to `CC(C)C(=O)NC(c1ccco1)c1ccc2cccnc2c1O` (configuration not stated) belongs 9 µM (active).
